# Laboratory results taken from the supplement of paper PMC3342239.
# Structures can show the parent of a compound that is named as a salt.
# System: Saccharomyces cerevisiae
# Experiment: fraction of cells in G1 phase (DNA content, flow cytometry); higher = more cells with unreplicated DNA (G1 delay)
# Conditions: temperature: 30 C; YPD; JTY2953 pdr5 snq2 (sensitized); drug added to: cultures diluted from stationary phase; 6-7 h
# Procedure, shortened: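 S. cerevisiae grown in YPD at 30°C was exposed to library drugs. In one setup, overnight sensitized JTY2953 cultures were diluted 1∶200, given a final 20 µg/ml and fixed after 6–7 h, while other runs dosed dividing JTY2953 with fixation 6 h later or BY4741 with fixation 4.33 h later. Cells were ethanol-fixed, stained with SYTOX Green and analysed by flow cytometry at 10,000 events. The G1 fraction is the area of the Dean-Jett-Fox G1 peak divided by the summed G1 and G2/M areas.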
row,Structure (SMILES),fraction of cells in G1 phase
1,CCN(CC)CCNC(=O)c1ccc(N)cc1 [Procainamide] (73.5835 µM),0.494
2,CC#C[C@]1(O)CC[C@H]2[C@@H]3CCC4=CC(=O)CCC4=C3[C@@H](c3ccc(N(C)C)cc3)C[C@@]21C [Mifepristone] (46.5541 µM),0.469
3,CCN[C@H]1C[C@H](C)S(=O)(=O)c2sc(S(N)(=O)=O)cc21 [Dorzolamide] (61.6443 µM),0.499
4,Cn1c(=O)c2c(ncn2CC2OCCO2)n(C)c1=O [Doxofylline] (75.1149 µM),0.465
5,CCC1(c2ccccc2)NC(=O)N(C)C1=O (stereo not drawn) [Mephenytoin] (91.6348 µM),0.522
6,c1ccc2c(CC3=NCCN3)cccc2c1 [Naphazoline HCl] (95.1108 µM),0.456
7,CN(C)CCN1C(=O)c2ccccc2N(C)c2ccccc21 [Dibenzepine HCl] (67.7077 µM),0.479
8,NC(=O)N1c2ccccc2CC(=O)c2ccccc21 [Oxcarbazepine] (79.2785 µM),0.503
9,Oc1ccc(C2CNCCc3c2cc(O)c(O)c3Cl)cc1 (stereo not drawn) [Fenoldopam mesylate] (65.41 µM),0.533
10,CC(C)C[C@H](NC(=O)[C@H](Cc1ccccc1)NC(=O)c1cnccn1)B(O)O [Bortezomib] (52.0499 µM),0.4
11,Nc1c(Br)cc(Br)cc1CN[C@H]1CC[C@H](O)CC1 [Ambroxol] (52.8948 µM),0.529
12,C[C@](N)(Cc1ccc(O)c(O)c1)C(=O)O [Methyldopa] (94.6883 µM),0.412
13,CCCOc1ccc2[nH]c(NC(=O)OC)nc2c1 [Oxibendazole] (80.2338 µM),0.481
14,CC(N)C12CC3CC(CC(C3)C1)C2 (stereo not drawn) [Rimantadine HCl] (111.54 µM),0.484
15,CN1CCN(C2=Nc3ccccc3Sc3ccc(Cl)cc32)CC1 [Clothiapine] (58.1596 µM),0.431
16,Cc1ccc(-c2ncc(Cl)cc2-c2ccc(S(C)(=O)=O)cc2)cn1 [Etoricoxib] (55.7337 µM),0.511
17,COc1ncnc(NS(=O)(=O)c2ccc(N)cc2)c1OC [Sulfadoxine] (64.4467 µM),0.474
18,CCC[C@@H]1C[C@@H](C(=O)N[C@@H]([C@H]2O[C@H](SC)[C@H](O)[C@@H](O)[C@H]2O)[C@@H](C)O)N(C)C1 [Lincomycin] (49.195 µM),0.539
